The values below come from PubChem BioAssay (NCI).

SMILES strings stand for the structures. About 83,000 compounds went through this panel and 20% of them were active in at least one assay; those are over-represented in the sample as a whole.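 Activity criterion: percent growth below 10, measured after cells in 96-well plates were exposed to a single compound concentration for 48 hours.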 Unmarked numbers belong to inactive results. Calls of active or inactive are those of the source.

Among the test systems are HCT-15 colon; HT29 colon; SNB-75 CNS; SNB-19 CNS; U251 CNS; PC-3 prostate; UACC-62 melanoma; LOX IMVI melanoma; SK-MEL-28 melanoma.
What all share (assay): NCI-60 one-dose screen, 48 h (100 = growth as untreated, 0 = no growth, -100 = all killed)
Conditions in all cases: 10 µM unless noted

As to `Clc1ccc2c(NCCCCNc3nc(N4CCOCC4)nc4ccccc34)ccnc2c1`, the growth in the experiment on HCT-15 colon was 22.9%; in the experiment with HT29 colon it was -26.4% (active); in the experiment with SNB-75 CNS, 79%; in the experiment with SNB-19 CNS, 14.7%; in the experiment on U251 CNS it was -59.6% (active); in the experiment with PC-3 prostate it was 38.9%. For the same compound, the growth was 99.1% with UACC-62 melanoma, -66.6% (active) in the experiment with LOX IMVI melanoma and 119% with SK-MEL-28 melanoma.
On to `CCCCCC(=O)Oc1ccc(/C(=C(\C)c2ccc(OC)cc2)c2ccc(OCCN3CCCCC3)cc2)cc1`, for which the growth was 9.94% (active) with HCT-15 colon; 8.71% (active) in the experiment with HT29 colon; 64% in the experiment on SNB-75 CNS; 74.4% in the experiment on SNB-19 CNS; 45.4% in the experiment on U251 CNS; 51.1% in the experiment with PC-3 prostate. Moreover, the values for the growth in the experiment with UACC-62 melanoma, with LOX IMVI melanoma and in the experiment on SK-MEL-28 melanoma were 6.92% (active), 33.5% and 27.6%, respectively.
As for `O=C(COc1ccc(-c2nc3cc(Cl)c(Cl)cc3[nH]2)cc1)N=Nc1c(O)[nH]c2ccccc12`, the growth is 79.4% in the experiment on HCT-15 colon; 4.49% (active) in the experiment on HT29 colon; -73.8% (active) with SNB-75 CNS; -35.9% (active) in the experiment on SNB-19 CNS; -86.3% (active) in the experiment with U251 CNS; -50.6% (active) in the experiment on PC-3 prostate. In addition, the values for the growth in the experiment with UACC-62 melanoma, in the experiment with LOX IMVI melanoma and in the experiment with SK-MEL-28 melanoma were 1.75% (active), 6.14% (active) and -49.1% (active), respectively.
Turning to `Clc1ccc2c(NCCNc3nc(N4CCOCC4)nc4ccccc34)ccnc2c1`, the growth is 15.2% in the experiment with HCT-15 colon; -69.2% (active) in the experiment with HT29 colon; -94.4% (active) with SNB-75 CNS; 5.66% (active) with SNB-19 CNS; -93.1% (active) in the experiment on U251 CNS; 34% with PC-3 prostate. For the same compound, the growth in the experiment with UACC-62 melanoma is -64.9% (active); in the experiment with LOX IMVI melanoma, -83.5% (active); with SK-MEL-28 melanoma, -47.5% (active).
As to `OCC(O)c1nc2ccc3[nH]ncc3c2c2c1CCCC2` (stereo unspecified), the growth is 5.03% (active) in the experiment on HCT-15 colon; 9.08% (active) in the experiment on HT29 colon; -60.8% (active) in the experiment on SNB-75 CNS; 7.63% (active) with SNB-19 CNS; 7.68% (active) in the experiment on U251 CNS; 9.74% (active) in the experiment with PC-3 prostate. For the same compound, the values for the growth in the experiment on UACC-62 melanoma, with LOX IMVI melanoma and in the experiment on SK-MEL-28 melanoma were -8.7% (active), 2.42% (active) and -3.58% (active), respectively.
For the compound `Cc1ccc(-c2onc3c(=O)[nH]nc(-c4ccccc4)c23)cc1`, the growth is 31.7% in the experiment with HCT-15 colon; -3.08% (active) with HT29 colon; 10.1% in the experiment with SNB-75 CNS; 31.3% with SNB-19 CNS; 20.3% with U251 CNS; 25.8% in the experiment on PC-3 prostate. Also, the results for the growth with UACC-62 melanoma, in the experiment with LOX IMVI melanoma and in the experiment with SK-MEL-28 melanoma were 44.8%, 37.6% and 66.9%, respectively.
Consider `CC(=O)c1cc2c(N)c(C(=O)Nc3cccc4ccccc34)sc2nc1C`, for which the growth in the experiment with HCT-15 colon was 33.8%; in the experiment with HT29 colon it was 5.75% (active); with SNB-75 CNS it was 19.8%; in the experiment with SNB-19 CNS it was 21.7%; in the experiment on U251 CNS it was 15.3%; with PC-3 prostate, 17.5%. Also, the growth is 23.5% in the experiment with UACC-62 melanoma, 41.1% in the experiment with LOX IMVI melanoma and 67.2% with SK-MEL-28 melanoma.
Regarding `Cc1nn(-c2cc(=O)[nH]c3ccc(Cl)cc23)c(N)c1C#N`, the growth with HCT-15 colon is 103%; in the experiment on HT29 colon it was 110%; in the experiment on SNB-75 CNS, 61.2%; in the experiment with SNB-19 CNS it was 108%; in the experiment with U251 CNS, 102%; in the experiment with PC-3 prostate, 95.6%. Besides, the growth is 98.8% in the experiment with UACC-62 melanoma, 92.9% in the experiment on LOX IMVI melanoma and 115% in the experiment with SK-MEL-28 melanoma.
Regarding `O=C1OC(c2ccccc2)C(O)=C1c1ccccc1` (stereo unspecified), the growth in the experiment with HCT-15 colon was 108%; in the experiment with HT29 colon it was 111%; in the experiment on SNB-75 CNS, 102%; in the experiment with SNB-19 CNS it was 105%; in the experiment on U251 CNS, 100%; in the experiment with PC-3 prostate it was 99.1%. The growth in the experiment on UACC-62 melanoma was 104%; with LOX IMVI melanoma, 113%; in the experiment with SK-MEL-28 melanoma, 120%.
`CC1=CC(=NN=c2cc(C)n([O-])c(C)c2)C=C(C)[N+]1=O`: the growth with HCT-15 colon is 94.4%; in the experiment with HT29 colon, 74.6%; with SNB-75 CNS, 64.7%; with SNB-19 CNS it was 103%; in the experiment with U251 CNS it was 91.2%; in the experiment with PC-3 prostate, 91.9%. Also, the values for the growth in the experiment on UACC-62 melanoma, in the experiment on LOX IMVI melanoma and in the experiment with SK-MEL-28 melanoma were 80.3%, 41.7% and 80.8%, respectively.
`CCc1nc(N)nc(N)c1C#CC(C)c1ccc(-c2ccncc2)cc1Cl` (stereo unspecified): the growth with HCT-15 colon is 13.3%; in the experiment with HT29 colon it was 4.74% (active); in the experiment with SNB-75 CNS, -9.88% (active); in the experiment with SNB-19 CNS it was 20.9%; in the experiment with U251 CNS, 13.8%; in the experiment with PC-3 prostate, 21.6%. The growth with UACC-62 melanoma was 13.2%; in the experiment on LOX IMVI melanoma, 13.9%; with SK-MEL-28 melanoma, 40.4%.
As to `COc1ccc(/C=C2\Oc3cc(OCCCCN4CCCC4)ccc3C2=O)cc1`, the growth in the experiment with HCT-15 colon was 9.45% (active); in the experiment on HT29 colon, 6.71% (active); in the experiment on SNB-75 CNS, 98.1%; in the experiment with SNB-19 CNS, 83.7%; in the experiment with U251 CNS, 62.6%; in the experiment on PC-3 prostate it was 75.6%. Also, the figures for the growth in the experiment on UACC-62 melanoma, in the experiment on LOX IMVI melanoma and in the experiment with SK-MEL-28 melanoma were 90.5%, -84.7% (active) and 107%, respectively.
On to `COc1cc(C(=O)Oc2ccccc2OC(=O)c2cc(OC)c(OC)c(OC)c2)cc(OC)c1OC`, for which the growth in the experiment on HCT-15 colon is 99.4%; in the experiment on HT29 colon, 110%; in the experiment on SNB-75 CNS it was 95.3%; with SNB-19 CNS it was 97%; with U251 CNS, 104%; in the experiment with PC-3 prostate it was 88.8%. Also, the growth was 103% in the experiment on UACC-62 melanoma, 94.9% with LOX IMVI melanoma and 120% in the experiment on SK-MEL-28 melanoma.
As to `CCC([N+](=O)[O-])S(=O)(=O)c1ccc(C)cc1` (stereo unspecified), the growth with HCT-15 colon was 105%; with HT29 colon it was 101%; in the experiment on SNB-75 CNS, 85.1%; in the experiment with SNB-19 CNS, 94.4%; in the experiment with U251 CNS it was 100%; in the experiment with PC-3 prostate it was 101%. The growth in the experiment with UACC-62 melanoma is 101%; in the experiment on LOX IMVI melanoma, 98.2%; with SK-MEL-28 melanoma, 112%.
